Source: PubChem BioAssay (Tox21)
Values joined by “and” are separate entries in the source; they are usually repeats but may differ in a detail not shown here. Identical values can stand only once. Results filed as inconclusive are left out. Entries that show only a call come without a potency. Some structures have more than one record in an assay (separate samples or runs), and their calls can disagree. Active and inactive are the calls of the source. Unless noted, calls come from the whole dose curve; as a rule, active = well fitted curve in the direction sought with a large enough effect in the repeat runs; inconclusive = weak or mixed curves; inactive = no such curve, though single readings can be large; an effect the other way counts as inactive or inconclusive.

Tests used:
[1] = qHTS assay to identify small molecule agonists of the vitamin D receptor (VDR) signaling pathway - cell viability counter screen (AID 743224); note: series mostly up to about 63 µM; nearly all actives have a fitted effect of over 50% in size
Outline: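 Plated VDR-bla cells (4 h, 37C) received compound, incubated 16 h, then LiveBLAzer substrate 2 h RT; CellTiter-Glo added afterwards, luminescence read at 30 min.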

[2] = qHTS assay to identify small molecule antagonists of the vitamin D receptor (VDR) signaling pathway - cell viability counter screen (AID 743225); note: nearly all actives have a fitted effect of over 50% in size
Outline: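 HEK293T VDR-bla; cpd + 1a,25-(OH)2D3 3 nM final, 16 h 37C/5% CO2; B/G FRET substrate 2 h RT; then CellTiter-Glo 30 min RT, luminescence.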

[3] = qHTS assay to identify small molecule agonists of the NFkB signaling pathway (AID 1159509; active = well fitted curve in the direction sought with a large enough effect in the signal ratio in the repeat runs, not every such curve was filed as active; the % refers to the signal ratio; note: series mostly up to about 61 µM)
Outline: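 After overnight attachment, reporter cells received test compounds, DMSO or positive controls and were incubated 5 hr at 37 C. FRET substrate was then added for 1.5 hr at room temperature before dual-emission fluorescence reading.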

[4] = qHTS assay to identify small molecule agonists of the NFkB signaling pathway - cell viability counter screen (AID 1159515; calls by dose curve; note: series mostly up to about 61 µM; nearly all actives have a fitted effect of over 55% in size)
Outline: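 Using the same wells as the NFkB reporter read, ME-180 NFkB-bla cells given compounds for 5 hr were assessed for viability via CellTiter-Glo, with luminescence taken after a 30 min room-temperature incubation.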

[5] = qHTS assay to identify small molecule agonists of the endoplasmic reticulum stress response signaling pathway (AID 1159516; active = well fitted activation curve with a large enough effect in the signal ratio in the repeat runs, not every such curve was filed as active; the % refers to the signal ratio)
Outline: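 An ESRE-bla HeLa cell assay: compounds were pin-transferred from DMSO onto overnight-plated cells and left 5 hr at 37 C. Substrate was then loaded for 2 hr at room temperature before reading fluorescence at 460 nm and 530 nm.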

[6] = qHTS assay to identify small molecule agonists of the endoplasmic reticulum stress response signaling pathway - cell viability counter screen (AID 1159517; calls by dose curve;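 note: HeLa cells carrying an ER stress response element beta-lactamase reporter; series mostly up to about 61 µM; nearly all actives have a fitted effect of over 50% in size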)
Outline: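 Luminescence readout: CellTiter-Glo, 30 min RT, same wells as the ESRE-bla reporter read. HeLa ESRE-bla, 1,500 cells/well, o/n 37 C; cpd 5 hr 37 C/5% CO2.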

[7] = qHTS assay to identify small molecule antagonists of the retinoid-related orphan receptor gamma (ROR-gamma) signaling pathway - cell viability counter screen (AID 1159520); note: nearly all actives have a fitted effect of over 50% in size; note: potency is the fitted concentration of half-maximal effect
Outline: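 Tet-on ROR gamma CHO cells (1,000/well) were plated 4 hr, given compounds in DMSO for 2 hr at 37 C, then induced with 1 uM final doxycycline for 16 hr. Viability was read as ATP by CellTiter-Glo luminescence after 30 min.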

[8] = biological target: Nuclear receptor ROR-gamma (Homo sapiens) (UniProt P51449); experiment: qHTS assay to identify small molecule antagonists of the retinoid-related orphan receptor gamma (ROR-gamma) signaling pathway (AID 1159521; note: nearly all actives have a fitted effect of over 50% in size; note: potency is the fitted concentration of half-maximal effect)
Outline: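 Cells were plated, rested 4 h at 37 C, exposed to compounds for 2 h, then given 1 uM final doxycycline hyclate to induce RORγ expression. After 16 h, ONE-Glo luminescence from the ROR response element reporter was measured.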

[9] = qHTS assay to identify small molecule agonists of the AP-1 signaling pathway - cell viability counter screen (AID 1159525; calls by dose curve; note: nearly all actives have a fitted effect of over 55% in size)
Outline: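 ME-180 AP-1-bla, 2500 cells/well, Opti-MEM + 0.5% dialyzed FBS; overnight 37 °C; cpd 15-pt titration, 5 h 37 °C; CellTiter-Glo 30 min RT; luminescence read; normalised to TOAB and DMSO controls.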

[10] = qHTS assay to identify small molecule agonists of the AP-1 signaling pathway (AID 1159526; calls by dose curve)

Row | SMILES | outcome [1] | outcome [2] | outcome [3] | outcome [4] | outcome [5] | outcome [6] | Potency [7] | Potency [8] | Potency [9] | Potency [10]
1 | CN1C(=O)CN=C(c2ccccc2)c2cc(Cl)ccc21 | inactive | inactive | inactive | inactive | inactive | inactive | inactive | inactive | inactive | inactive
2 | CCCCN(CC)C(=O)SCCC | inactive | inactive | inactive | inactive | inactive | inactive | inactive | inactive | inactive | inactive
3 | CCOP(OCC)OCC | inactive | inactive | inactive | inactive | inactive | inactive | inactive | inactive | inactive | inactive
4 | COC(=O)NS(=O)(=O)c1ccc(N)cc1 | inactive | inactive | inactive | inactive | inactive | inactive | inactive | inactive | inactive | inactive
5 | Cc1ccc(N)cc1Cl | inactive | inactive | inactive | inactive | inactive | inactive | inactive | inactive | inactive | inactive
6 | CC(C#N)CCC#N (stereo not drawn) | inactive | inactive | inactive | inactive | inactive | inactive | inactive | inactive | inactive | inactive
7 | CC(C)OC(=O)Nc1cccc(Cl)c1 | inactive | inactive | inactive | inactive | inactive | inactive | inactive | inactive | inactive | –
8 | O=[N+]([O-])c1ccccc1 | inactive | inactive | inactive | inactive | inactive | inactive | inactive | inactive | inactive | inactive
9 | Cc1ccc(N)cc1N | inactive | inactive | inactive | inactive | inactive | inactive | inactive | inactive | inactive | inactive
10 | CN(C)CCO | inactive | inactive | inactive | inactive | inactive | inactive | inactive | inactive | inactive | inactive
11 | O=Cc1cccc(Oc2ccccc2)c1 | inactive | inactive | inactive | inactive | inactive | inactive | inactive | inactive | inactive | inactive
12 | Cn1cc(-c2ccccc2)c(=O)c(-c2cccc(C(F)(F)F)c2)c1 | inactive | inactive | inactive | inactive | inactive | inactive | inactive | inactive | inactive | inactive
13 | CCCCN(CCCC)SN(C)C(=O)Oc1cccc2c1OC(C)(C)C2 | inactive | inactive | inactive | inactive | inactive | inactive | 62.1 µM (active) | 22 µM (active) and 30.6 µM (active) | inactive | inactive
14 | COCCl | inactive | inactive | inactive | inactive | inactive | inactive | inactive | inactive | inactive | inactive
15 | CC(C)(C)OOC(=O)c1ccccc1 | inactive | inactive | inactive | inactive | inactive | inactive | inactive | inactive | inactive | inactive
16 | Nc1c(Cl)c(Cl)nc(C(=O)O)c1Cl | inactive | inactive | inactive | inactive | inactive | inactive | inactive | inactive | inactive | inactive
17 | C=CC(N)=O | inactive | inactive | inactive | inactive | inactive | inactive | inactive | inactive | inactive | inactive

Row | SMILES | outcome [1] | outcome [2] | outcome [3] | outcome [4] | outcome [5] | outcome [6] | Potency [7] | Potency [8] | Potency [9] | Potency [10]
18 | C[C@]12CC[C@H]3[C@@H](CC[C@@]45O[C@@H]4C(O)=C(C#N)C[C@]35C)[C@@H]1CC[C@@H]2O | inactive | inactive | inactive | inactive | inactive | inactive | inactive | 48.6 µM (active) | inactive | inactive
19 | CC(Br)C(=O)O (stereo not drawn) | inactive | inactive | inactive | inactive | inactive | inactive | inactive | inactive | inactive | inactive
20 | CCCCCOC(=O)c1ccccc1C(=O)OCCCCC | inactive | inactive | inactive | inactive | inactive | inactive | inactive | inactive | inactive | –
21 | CCN(CC)c1ccccc1 | inactive | inactive | inactive | inactive | inactive | inactive | inactive | inactive | inactive | inactive
22 | NCC(O)c1ccc(O)cc1 (stereo not drawn) | inactive | inactive | inactive | inactive | inactive | inactive | inactive | inactive | inactive | inactive
23 | CCCN(CCC)c1c([N+](=O)[O-])cc(C(F)(F)F)cc1[N+](=O)[O-] | inactive | inactive | inactive | inactive | inactive | inactive | inactive | inactive | inactive | inactive
24 | O=NN1CCCC1 | inactive | inactive | inactive | inactive | inactive | inactive | inactive | 10.1 µM (active) and inactive | inactive | inactive
25 | CC(=O)C=C(C)C | inactive | inactive | inactive | inactive | inactive | inactive | inactive | inactive | inactive | inactive
26 | CC1C=[C-]C=C1.[C-]#[O+].[C-]#[O+].[C-]#[O+].[Mn] | inactive | inactive | inactive | inactive | inactive | inactive | inactive | inactive | inactive | inactive
27 | CCCN(CCC)N=O | inactive | inactive | inactive | inactive | inactive | inactive | inactive | inactive | inactive | inactive
28 | CC(Oc1ccc(Cl)cc1Cl)C(=O)O (stereo not drawn) | inactive | inactive | inactive | inactive | inactive | inactive | inactive | inactive | inactive | inactive
29 | [N-]=[N+]=[N-] | inactive | inactive | inactive | inactive | inactive | inactive | inactive | inactive | inactive | inactive
30 | c1ccc2c(c1)Oc1ccccc1O2 | inactive | inactive | inactive | inactive | inactive | inactive | inactive | inactive | inactive | inactive
31 | CON(C)C(=O)Nc1ccc(Cl)c(Cl)c1 | inactive | inactive | inactive | inactive | inactive | inactive | inactive | inactive | inactive | inactive
32 | c1ccc(-c2ccccc2)cc1 | inactive | inactive | inactive | inactive | inactive | inactive | inactive | inactive | inactive | inactive
33 | Clc1cccc(Cl)c1Cl | inactive | inactive | inactive | inactive | inactive | inactive | inactive | inactive | inactive | inactive
34 | Clc1ccccc1Cl | inactive | inactive | inactive | inactive | inactive | inactive | inactive | inactive | inactive | inactive
